Pf growth 96h = Primary qHTS for delayed death inhibitors of the malarial parasite plastid, 96 hour incubation; P. falciparum luciferase reporter growth, 96 h; Potency, µM (doses to about 28.7 µM), inactives show at the top dose activity change, negative = inhibition, most hits filed as inhibitors; 320,000 compounds, 6.9% hits; further: potency means the concentration at half of the fitted maximal effect; on the % scale 0 is the no-effect control and ±100 the full control effect
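P. falciparum expressing integrated firefly luciferase, in erythrocytes at 2% hematocrit, 0.05% parasitemia, incubated with compounds 96 h at 37 C, 5% CO2. Growth inhibition read as loss of luminescence; two-generation exposure targets delayed-death apicoplast inhibitors.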
Sm TGR block = qHTS Assay for the Inhibitors of Schistosoma Mansoni Peroxiredoxins. Potency, µM (doses to about 114 µM), for the others: top-dose activity change, negative = inhibition, hits mostly inhibitors. 360,000 compounds, 3% hits. Schistosoma mansoni thioredoxin glutathione reductase (TGR), Q962Y6. AID 485364, 2010. purified TGR, DTNB reduction, TNB absorbance 405 nm; further: potency means the concentration at half of the fitted maximal effect; on the % scale 0 is the no-effect control and ±100 the full control effect; nearly all actives have a fitted effect of over 60% in size
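TGR 20 nM + NADPH 100 uM (dispensed conc.), cpd preinc 15 min RT; start with NADPH (500 uM addition) then DTNB (15 mM addition). Kinetic TNB absorbance, 405 nm filter. Four-parameter Hill fit across titration.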
Pf growth 48h = Primary qHTS for delayed death inhibitors of the malarial parasite plastid, 48 hour incubation | P. falciparum luciferase growth in erythrocytes, 48 h | Potency, µM (titrated, usually from 28.7 µM), inactives show at the highest dose activity change, negative = inhibition, hits mostly inhibitors | 310,000 compounds, 5.9% hits | AID 504832, 2011; further: potency means the concentration at half of the fitted maximal effect; on the % scale 0 is the no-effect control and ±100 the full control effect
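Luciferase-expressing P. falciparum in infected erythrocytes (2% hematocrit, 0.1% parasitemia final) in RPMI 1640/0.5% Albumax were exposed to compound for 48 hours at 37 C, 5% CO2; growth read as luminescence.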
NS1 inh = qHTS Assay for Inhibitors of Influenza NS1 Protein Function; Potency, µM (series often up to 46.1 µM), without a hit: at the highest dose activity, positive = more growth; 270,000 compounds, 0.4% hits; AID 2326, 2010; calls by dose curve; further: potency means the concentration at half of the fitted maximal effect; actives are rising curves; nearly all actives have a fitted effect of over 50% in size
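Growth recovery, yeast-based: influenza A NS1 expressed in S. cerevisiae causes slow growth, and suppressors are detected by OD600. The parent strain without NS1 is used as positive control.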
CHX counter = Cycloheximide Counterscreen for Small Molecule Inhibitors of Shiga Toxin; cell reporter, cycloheximide protein synthesis inhibition counterscreen; max response, %; AID 2314, 2010; 300,000 compounds, 12% hits; in the data active means max response mostly above about 13%, no sharp cut-off; inactive means mostly below about 14%; further: read at 38.3 µM for the half of the compounds with a filed dose; 0% is about no effect
Shiga inhibitor = A qHTS for Small Molecule Inhibitors of Shiga Toxin | Vero cells, Shiga toxin protein synthesis inhibition reporter | inhibition, % at 38.7 µM | 290,000 compounds, 9.2% hits | AID 2315, 2010; in the data active means inhibition mostly above about 28%, no sharp cut-off; inactive means mostly below about 43%; further: 0% is about no effect
Flu NS1 inh = Assay for Inhibitors of Influenza NS1 Protein Function: Hit Validation. 1,400 tested, under 10 active. activity change, negative = inhibition, % at 32.9 µM. shares compounds with NS1 inh. influenza NS1 function cell assay, 15-point titration. AID 492980, 2010; calls by dose curve; further: 0% is about no effect
An asterisk follows results filed as active. Compounds with a hit are over-represented: about 21% of the library has one in this group of screens. Unless noted, the call rests on the fitted dose curve; in most records, active means well fitted curve in the direction sought with a large enough effect; inconclusive means small, poorly fitted or top-dose-only effect, or another doubt; inactive means no such curve, though single readings can be large; an effect the other way counts as inactive or inconclusive.

For CN(Cc1cccnc1)C(=O)CNC(=O)COc1ccccc1 the results were Pf growth 96h 6%, Sm TGR block -10%, Pf growth 48h -1%, NS1 inh 10%, CHX counter -6 and Shiga inhibitor -8.
`COC(=O)C(O)(c1c(C)[nH]n(-c2ccccc2)c1=O)C(F)(F)F` (centres undefined) gave Pf growth 96h inconclusive, Sm TGR block -18%, Pf growth 48h 44%, NS1 inh 8.9µM*, CHX counter 12, Shiga inhibitor 3 and Flu NS1 inh inconclusive.
For COC(C[C@@H]1O[C@@H]1C(=O)COCc1ccccc1)OC the results were Pf growth 96h 33%, Sm TGR block -35%, Pf growth 48h 60%, NS1 inh 0%, CHX counter -5 and Shiga inhibitor 17.
Screening Cc1ccc(NC(=O)Nc2nnc(SCC(=O)N3CCCCC3)s2)cc1 returned Sm TGR block 1%.
Screening Nc1ccccc1SC1CC(=O)N(c2ccc(Cl)c(Cl)c2)C1=O (centres undefined) returned Pf growth 96h 86%, Sm TGR block 5%, Pf growth 48h 40%, NS1 inh 2%, CHX counter -2 and Shiga inhibitor -10.
`COc1ccc(S(=O)(=O)N(C)C)cc1NCC(=O)Nc1ccc(F)cc1F` gave Pf growth 96h inconclusive, Sm TGR block 1%, Pf growth 48h inconclusive, NS1 inh 13%, CHX counter -1 and Shiga inhibitor -5.
For O=C(O)c1cc(N/N=C/c2ccc(N3CCOCC3)s2)ccc1Cl the results were Pf growth 96h 3%, Sm TGR block inconclusive, Pf growth 48h 22%, NS1 inh 11µM*, CHX counter 45*, Shiga inhibitor 64* and Flu NS1 inh 23.
OC(CNCC(c1ccco1)N1CCCCC1)c1ccccc1 (centres undefined) was read as Pf growth 96h inconclusive, Sm TGR block -4%, Pf growth 48h 1.3µM*, NS1 inh 2.2µM*, CHX counter -6, Shiga inhibitor -24 and Flu NS1 inh 7.
For CC(C)(C)OC(=O)N1CC23CC(c4ccc(F)cc4)C(CC2S1(=O)=O)O3 (centres undefined) the results were CHX counter -3 and Shiga inhibitor 1.
O=C(O)/C=C/c1nc(-c2ccccc2)n2ccccc12 was read as Pf growth 96h 42%, Sm TGR block 2.5µM*, Pf growth 48h 112%, NS1 inh inconclusive, CHX counter 71*, Shiga inhibitor 79* and Flu NS1 inh -1.
`Cc1nc(-c2ccc(Cl)cc2)sc1C1(C)CC(c2c(Cl)cccc2Cl)=NO1` (centres undefined) gave Pf growth 96h 53%, Sm TGR block 24%, Pf growth 48h 82%, NS1 inh 10µM*, CHX counter 1, Shiga inhibitor -2 and Flu NS1 inh 18.
COc1ccc(OCC(=O)Nc2ccc(N3CCOCC3)c(Cl)c2)cc1 was read as Sm TGR block -6%, Pf growth 48h inconclusive, NS1 inh -13%, CHX counter -3 and Shiga inhibitor -7.
CCC(CO)NC(=O)[C@@H]1C=C2c3cccc4[nH]cc(c34)C[C@H]2N(C)C1 (some centres undefined) was read as NS1 inh 35µM* and Flu NS1 inh 4.
Screening CCOC(=O)N1CCN(S(=O)(=O)N2CCCC(C(=O)NCc3ccc(OC)cc3)C2)CC1 (centres undefined) returned Pf growth 96h 0%, Sm TGR block 2%, Pf growth 48h 7%, NS1 inh inconclusive, CHX counter -3, Shiga inhibitor -5 and Flu NS1 inh -20.
For Cc1cc(N2C(=O)C(O)=C(C(=O)c3ccc(C)o3)C2c2cccs2)no1 (centres undefined) the results were Pf growth 96h inconclusive, Sm TGR block inconclusive, Pf growth 48h -5%, NS1 inh 11µM*, CHX counter 1, Shiga inhibitor 7 and Flu NS1 inh -26.
`COc1cccc(NC(=O)c2oc3ccccc3c2NC(=O)c2ccc(C(F)(F)F)cc2)c1` gave Sm TGR block 5%.
Screening Cc1cccc(CC(=O)Nc2cc(=O)n(C)c(=O)n2C)c1 returned Pf growth 96h inconclusive, Sm TGR block -7%, Pf growth 48h inconclusive, NS1 inh inconclusive, CHX counter 1, Shiga inhibitor 10 and Flu NS1 inh -7.
Nc1cc(N)nc(SCC(=O)N2CCN(S(=O)(=O)c3ccccc3)CC2)n1 was read as Pf growth 96h inconclusive, Sm TGR block 2%, Pf growth 48h -18%, NS1 inh 11µM*, CHX counter -3, Shiga inhibitor 0 and Flu NS1 inh 4.
CCC(CO)NC(=O)c1cccc(S(=O)(=O)N2c3ccccc3CC2C)c1 (centres undefined) was read as Pf growth 96h inconclusive, Sm TGR block -29%, Pf growth 48h inconclusive, NS1 inh -4%, CHX counter -6 and Shiga inhibitor -7.
Cc1cc(=O)oc2cc(OCC(=O)Nc3c(C(C)C)cccc3C(C)C)ccc12 was read as Sm TGR block -7%.
Screening N#Cc1ccccc1S(=O)(=O)N1CCN(C(=O)c2cc3c(s2)CCC3)CC1 returned Pf growth 96h inconclusive, Sm TGR block -13% and Pf growth 48h -3%.
`CC(=O)Oc1ccc(-c2cccc(C(=O)NCCCO)c2)cc1` gave Pf growth 96h 58%, Sm TGR block 0%, Pf growth 48h 38%, NS1 inh 19%, CHX counter 16 and Shiga inhibitor 56.
`CCCCCCCCCCCCCCCCn1cc[n+](CC(C)=O)c1` gave Pf growth 96h 21%, Sm TGR block 7%, Pf growth 48h 3%, CHX counter -3 and Shiga inhibitor -10.
`COC(=O)c1c(NC(C)=O)sc(C(=O)Nc2ccccc2F)c1C` gave Pf growth 96h 41%, Pf growth 48h 50%, NS1 inh -1%, CHX counter 7 and Shiga inhibitor 13.

Screening data: PubChem, National Center for Advancing Translational Sciences (NCATS)
